Data reported in ChEMBL document CHEMBL3433997, “St. Jude Leishmania screening dataset” (2016).

Experiments:
Assay type in all cases: functional
[1] = molecular target: Solute carrier family 2, facilitated glucose transporter member 1 (Homo sapiens) (UniProt P11166); experiment: ST_JUDE_LEISH: Cytotoxicity at 2uM final concentration against transgenic Leishmania Mexicana promastigotes LmGLUT1 that are glucose transport deficient and complemented with the human glucose transporter GLUT1. Activity is measured by DNA content using SYBR green in vitro
Sequence of Solute carrier family 2, facilitated glucose transporter member 1 (Homo sapiens) (P11166 whole entry): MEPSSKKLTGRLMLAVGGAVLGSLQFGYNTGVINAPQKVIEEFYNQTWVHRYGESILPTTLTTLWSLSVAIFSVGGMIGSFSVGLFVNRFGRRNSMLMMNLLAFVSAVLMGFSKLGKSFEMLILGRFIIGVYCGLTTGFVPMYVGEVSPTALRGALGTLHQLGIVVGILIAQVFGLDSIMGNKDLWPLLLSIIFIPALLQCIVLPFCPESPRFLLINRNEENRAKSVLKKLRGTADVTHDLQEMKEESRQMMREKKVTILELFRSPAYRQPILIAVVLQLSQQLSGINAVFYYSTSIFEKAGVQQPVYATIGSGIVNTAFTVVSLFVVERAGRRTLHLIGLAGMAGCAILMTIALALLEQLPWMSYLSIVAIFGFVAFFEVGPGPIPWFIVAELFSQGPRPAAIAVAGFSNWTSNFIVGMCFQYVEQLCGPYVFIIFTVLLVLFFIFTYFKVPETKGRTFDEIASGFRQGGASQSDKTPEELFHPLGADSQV

[2] = molecular target: Hexose transporter 1 (Plasmodium falciparum) (UniProt O97467); experiment: ST_JUDE_LEISH: Cytotoxicity at 2uM final concentration against transgenic Leishmania Mexicana promastigotes LmPfHT that are glucose transport deficient and complemented with the Plasmodium falciparum hexose transporter. Activity is measured by DNA content using SYBR green in vitro
[3] = molecular target: Glucose transporter (Leishmania mexicana) (UniProt O61059); experiment: ST_JUDE_LEISH: Cytotoxicity at 2uM final concentration against transgenic Leishmania Mexicana promastigotes LmGT2 that are glucose transport deficient and complemented with the L. Mexicana glucose transporter 2. Activity is measured by DNA content using SYBR green in vitro

Structure (SMILES) | inhibition [1] | inhibition [2] | inhibition [3]
COC(=O)COc1cc(C(=O)NCCCCN2CCC(c3ccc4c(c3OC)CCCC4)CC2)ccc1-c1ccc(Cl)cc1 | 3.39% | 2.65% | 1.4%
CC(C)CCN(Cc1cncn1Cc1ccccc1F)C(=O)c1cncc(-c2ccccc2)c1 | 2.26% | 5.35% | 3.59%
Nc1nc(-c2ccccn2)nc(-n2nc(-c3cccc(C(F)(F)F)c3)cc2N)n1 | 3.56% | 2.31% | 1.29%
CC(=O)Nc1ccc(OCCCN(Cc2ccccc2C(F)(F)F)c2ccc(C(F)(F)F)c(C#N)c2)c(Cl)c1 | 6.79% | 5.68% | 1.94%
Oc1cc(Nc2ccnc3cc(I)ccc23)ccc1F | 1.98% | -0.07% | 0.37%
O=[N+]([O-])c1ccc(C2=NN(S(=O)(=O)c3c(Cl)cc(Cl)cc3Cl)CCCC2)cc1 | 0.34% | 0.56% | -0.34%
C[C@H](Cc1ccc(OCCCCCCOc2ccc(C[C@@H](C)NC(=O)[C@H](O)c3cccc(Cl)c3)cc2)cc1)NC[C@H](O)c1cccc(Cl)c1 | 7.21% | 5.41% | 4.7%
N=C(N)Nc1nc(-c2cccc(NC(=O)NCc3cccc4ccccc34)c2)cs1 | 1.1% | -0.38% | 0.66%
Nc1ccc2[nH]cc(C3CCN(CC4CCC(NC(=O)/C=C/c5ccccc5Cl)CC4)CC3)c2n1 (centres undefined) | 3.23% | 3.23% | 2.48%
CSc1ccc(CN2CCC(NC(=O)c3ccc(-c4ccc(N(C)C)cc4)s3)CC2)cc1 | 1.5% | 0.28% | 2.99%
FC(F)(F)c1ccc2[nH]c(-c3ccc(-c4ccc(CNCc5ccccc5)cc4)cc3)nc2c1 | 8.83% | 6.65% | 6.47%
c1ccc(-c2nc(Nc3ccncc3)sc2-c2ccccc2)cc1 | 4.18% | 4.94% | 1.21%
CN(C)CCOc1ccc2nc(-c3cccc(OCc4ccccc4)c3)[nH]c2c1C#N | 2.41% | 1.25% | 1.74%
Cc1cccc(OCC2CCN(c3ncc(C(=O)NC4CC4)cc3Cl)CC2)c1 | 0.26% | 5.86% | 2.26%
CCOC(=O)C1=C(C)NC2=C(C(=O)CC(C)(C)C2)C1c1ccc(Br)cc1 (centres undefined) | 1.77% | 0.63% | 0.59%
Cc1cc(=NN=Cc2ccc(F)cc2)c2ccc(F)cc2[nH]1 | 0.14% | 0.15% | -0.46%
NC(=O)c1ccccc1Nc1nc(Nc2cccc(N3CCN(CCO)CC3)c2)ncc1Cl | 64% | 67.3% | 57.8%

Structure (SMILES) | inhibition [1] | inhibition [2] | inhibition [3]
CCOC(=O)c1[nH]c2cc(Cl)cc(Cl)c2c1/C=C/C(=O)Nc1ccc(-c2cnc(NC(C)=O)[nH]2)cc1 | -1.61% | -2.31% | -1.73%
CC(=O)c1ccc2c(c1)C(NC(=O)c1cccc(Cl)c1Cl)C(CO)C(C)(C)O2 (centres undefined) | 1.76% | 3.84% | -1.69%
Clc1ccc2c(NCc3ccccc3)ccnc2c1 | 1.8% | 3% | -0.97%
CC1CN(Cc2cccc(F)c2)CCN1c1ccc(NC(=O)c2cccs2)cc1 (centres undefined) | -0.87% | -1.57% | -2.09%
CN1CCc2cc(NC(=O)c3cc4ccccc4s3)cc(-c3ccccc3)c2CC1 | 97.2% | 101% | 95.9%
COc1ccc(NC(=O)/C=C/c2ccccc2Cl)cc1OCCN1CCN(c2ccncc2)CC1 | 1.29% | -0.96% | -1.49%
Cc1ccc(NC(=O)Cc2noc(CC3CCCN3C(=O)N[C@@H](C)c3ccccc3)n2)cc1 (some centres undefined) | 3.91% | 2.95% | 1.32%
NC1CCN(CCNCc2cccc(-c3ccc(-c4nc5cc(F)ccc5[nH]4)cc3)c2)C1 (centres undefined) | 7.06% | 11.1% | 6.13%
CCn1c(-c2nonc2N)nc2cnc(Oc3cccc(NC(=O)c4ccc(OCCN(C(C)C)C(C)C)cc4)c3)cc21 | 15.1% | 18.2% | 5.45%
COc1ccc(NC(=O)NC2CCN(c3ccnc4ccccc34)C2)cc1 (centres undefined) | 0.52% | 0.7% | 2.29%
CC(C)Nc1nc(NCCc2c[nH]cn2)nc(NCc2ccc(Cl)c(Cl)c2)n1 | 3.82% | 0.13% | -0.25%
CCn1c(Sc2ccc(C#N)c([N+](=O)[O-])c2)nnc1-c1cc(OC)cc(OC)c1 | 1.62% | 0.59% | -0.03%
COCCNCc1ccc(-c2cccc(CNc3ccc(OC)cc3)c2)cc1 | 11.3% | 8.16% | 5.16%
OC(CNCc1ccccc1Oc1ccccc1)c1cc(Br)cs1 (centres undefined) | 4.37% | 3.03% | 3.26%
N=C1NC(c2ccccc2)(c2ccccc2)C(=O)N1C1CCCCC1 | 3.46% | 3.28% | 1.18%
CCC1N=C(N)N=C(N)N1OCCCOc1c(Cl)cc(Cl)cc1Cl (centres undefined) | 3.53% | 2.05% | 3.44%
